High-throughput results (PubChem)
Luc counter: counter-screen: inhibitors of Kinase-Glo firefly luciferase | AID 1379 | Kinase-Glo luciferase, ATP luminescence, 8 min | Potency, µM (series often up to 38.3 µM), inactives show at the top dose activity change, negative = inhibition, usual class: inhibitors | hit rate 0.28% among 200,000 | Q27757; active = well fitted inhibition curve with a large enough effect; inconclusive = small, poorly fitted or top-dose-only effect; note: potency is the fitted concentration of half-maximal effect; nearly all actives have a fitted effect of over 60% in size
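Light output from Kinase-Glo luciferase with luciferin and 10 uM ATP in 50 mM imidazole pH 7.2, KCl, MgCl2, Tween 20, BSA; compound pin-delivered, 8-min ambient incubation, then luminescence read.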
Lamin A splicing: modulators of lamin A splicing; hit rate 0.01% among 200,000; HeLa LMNA splicing GFP/RFP minigene ratio, 48 h; Potency, µM (titrated, usually from 46.1 µM), for inactives: at the top dose ratio change, negative = inhibition, usual class: inhibitors; AID 1487; active = well fitted inhibition curve with a large enough effect in the signal ratio, with a control signal flat, not every such curve was filed as active; inconclusive = small, poorly fitted or top-dose-only effect, or effect the other way, or a change in a side signal; the % refers to the signal ratio; note: potency is the fitted concentration of half-maximal effect
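S3 HeLa stable clones carrying a lamin A-EGFP splicing minigene plus DsRed2 were seeded at 600 cells/well in Opti-MEM with 2% FBS, pin-dosed and incubated 48 h at 37°C. Acumen cytometry (488 nm) gave the GFP/RFP total-intensity ratio.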
ALDH1A1 block: blocks purified human ALDH1A1 activity; P00352; Purified ALDH1A1, NADH fluorescence, propionaldehyde substrate; Potency, µM (titrated, usually from 75.3 µM), inactives show at the highest dose activity, negative = inhibition, usual class: inhibitors; hit rate 7.3% among 220,000; AID 1030;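 note: potency is the fitted concentration of half-maximal effect; plate controls were no enzyme wells and a reference inhibitor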
HPGD block: HPGD (human) dehydrogenase inhibition. P15428. purified HPGD, NADH fluorescence kinetic, PGE2 substrate. Potency, µM, for the others: top-dose activity change, negative = inhibition, usual class: inhibitors. hit rate 4.3% among 150,000. AID 894; note: potency is the fitted concentration of half-maximal effect
Target sequence (P15428 whole entry, looked up): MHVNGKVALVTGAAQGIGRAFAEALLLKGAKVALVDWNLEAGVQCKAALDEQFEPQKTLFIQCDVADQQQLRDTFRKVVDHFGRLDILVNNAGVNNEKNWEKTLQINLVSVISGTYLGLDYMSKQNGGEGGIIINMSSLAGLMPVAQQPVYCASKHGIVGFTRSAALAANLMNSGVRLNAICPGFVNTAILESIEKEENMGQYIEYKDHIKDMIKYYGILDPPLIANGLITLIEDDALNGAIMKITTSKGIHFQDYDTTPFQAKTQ
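NADH formation kinetics: reaction with 30 uM PGE2 and 1 mM NAD+ (final), 20 nM enzyme, Tris-HCl pH 8 with Tween 20, after 15 min compound preincubation at room temperature. Fluorescence change, last versus first of five reads.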
PNC assembly inh: blocks assembly of the perinucleolar compartment. hit rate 3.1% among 140,000. PC3M PTB-GFP, PNC prevalence imaging, 16 h; stronger effect = lower value. activity change (PNC), negative = inhibition, % at 10 µM;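 active = readout at or below -70, meaning at least 70% loss of cells showing the perinucleolar compartment, a nuclear body marking cancer cells; inconclusive = readout between -30 and a set limit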;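 note: plate controls were DMSO wells for no effect and camptothecin positive control wells for full effect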
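Read-out is percentage of cells bearing a perinucleolar compartment, from automated 20x imaging of fixed, Hoechst-stained PC3M PTB-GFP cells. Cells were seeded 4 h, then exposed 16 h to compound (23 nl of library stock) in duplicate plates.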
* marks the source's active call; other numbers are inactive results; ? = inconclusive; / = no result shown; [ ] = remark or other dose. Rows were chosen to be rich in hits. Some 10% of all compounds tested hit in one or more screens of this group. Unless noted, calls come from the whole dose curve; as a rule, active = well fitted inhibition curve with a large enough effect (not every such curve was filed as active); inconclusive = small, poorly fitted or top-dose-only effect, or another doubt; inactive = no such curve, though single readings can be large or run the other way. Unless noted, % is set by controls: 0 for no effect and ±100 for the full control effect.

SMILES	Luc counter	Lamin A splicing	ALDH1A1 block	HPGD block	PNC assembly inh
O=C(NC1CCCc2ccccc21)C1CCN(S(=O)(=O)N2CCCCCC2)CC1 (centres undefined)	1%	11%	4.5µM*	-6%	-21
O=C1[C@H]2[C@H]3[C@H](O)[C@H](O)C/C(=N/OCc4ccccc4)[C@@H]3CC[C@@H]2C(=O)N1C1CCCCC1	/	/	5%[13.5 µM]	/	/
COc1cc(CNc2ccc(N3CCN(C(C)=O)CC3)cc2)ccc1OCc1ccccc1	-2%	15%[46 µM]	18µM*	/	/
O=C(CCl)NCc1c(Cl)cccc1-n1cccc1	-5%	?	28µM*	-5%	?
C[C@@H](C[N+](C)(C)C)OC(N)=O	-1%[17.1 µM]	?	-13%[20.9 µM]	0%	/
CC(C)NCc1c(O)c(Br)cc2oc3c(c12)CCCC3	0%	-5%	9%	-9%	?
COc1ncc2nc(CCc3ccccc3)c(=O)n(C3CC3)c2n1	-3%	/	19µM*	-20%	/
C=CCN1C(=O)C(O)(CC(=O)c2c(C)n[nH]c2C)c2cc(Br)ccc21 (centres undefined)	2%	2%	?	1%	36
Cc1ccccc1NC(=O)CSc1ccc(-c2ccco2)nn1	2%	-6%	?	-12%	15
CCN(CC)c1ccc(NC(=O)c2cnccn2)cc1S(=O)(=O)Nc1ccc(OC)cc1	1%	-20%	4%	-4%	?
FC(F)(F)c1ccccc1-c1cc(N2CCNCC2)ncn1	-7%	-8%	-12%	-5%	/
O=C(CSc1nc(C2CCCCC2)nc2ccccc12)NCc1ccc2c(c1)OCO2	-1%	?	20%	-6%	24
Cc1ccc(-n2c(N)c(C(N)=O)sc2=S)cc1	1%	5%	4.5µM*	7.9µM*	-5
COc1cc(/C=N/NC(=O)c2ccc(F)cc2)ccc1OC(=O)c1ccco1	-3%	5%	4%	-14%	?
N/C(Cc1ccc(Cl)cc1Cl)=N\OC(=O)Cc1cccs1	-3%	?	4%	-26%	-124*
COc1ccc(NC(=S)Nc2ccc(OCc3ccccc3)cc2)c(OC)c1	3%	?	10µM*	-24%	28
Cc1csc(=N)n1CC(=O)N1CCc2ccccc21	-3%	-1%	25µM*	-4%	-15
CC(C)(C)c1ccc(OCC(=O)NCc2ccco2)c(Br)c1	1%	3%	18µM*	-27%	-15
O=C(COc1ccc2ccccc2c1)NC1CC(=O)N(c2cccc(F)c2)C1 (centres undefined)	/	23%[46 µM]	/	/	/
Cc1ccc(-n2c(Cc3noc4ccccc34)n[nH]c2=S)cc1	5%	/	14µM*	/	/
CCC(C(=O)N1CCN(c2ccccc2OC)CC1)c1ccccc1 (centres undefined)	-1%	?	40µM*	-8%	19
Cc1nc2ccccc2c(=O)n1NC(=O)c1c(O)c2c(n(CC(C)C)c1=O)CCCC2	1%	?	-12%	-16%	-94*
CC(=O)Nc1ccc(NC(=O)Cn2c(CC(=O)N3CCCC3)nc3ccccc32)cc1	-2%	0%	3%	1%	18
O=C(Nc1ccccc1Cl)c1ccc(COc2ccc3c(c2)CCC3)cc1	0%	0%	4%	-6%	?
CCn1c(Cc2cccn2C)nnc1SCC(=O)c1ccc(C)cc1	0%	3%	10µM*	?	2
SMILES	Luc counter	Lamin A splicing	ALDH1A1 block	HPGD block	PNC assembly inh
NNC(=O)c1cnn(-c2ccccc2)c1-n1cccc1	-1%	?	0.71µM*	/	/
O=C(c1cnn2c(C(F)F)cc(-c3ccccc3)nc12)N1CCc2ccccc2C1	-2%	?	-13%	/	/
COC(=O)[C@H]1C[C@@H]2CC[C@@H](O)C[C@@H]2N1Cc1c(F)cccc1Cl	-2%	/	-1%	-2%	/
C=CCNc1nnc(SC2CC(=O)N(c3ccc(OCCC)cc3)C2=O)s1 (centres undefined)	6%	?	0.56µM*	14µM*	38
COc1ccc(Oc2ncc3nc(CCc4ccccc4)c(=O)n(CCC#N)c3n2)cc1	0%	/	?	-27%	/
Cn1c(SCC(=O)Nc2ccc3nc(SCC(=O)NC4CC4)sc3c2)nnc1-c1ccccc1	2%	-12%	10µM*	3.5µM*	?
O=C(O)c1cccc(Cn2c(Cl)c(/C=N/NC(=O)c3cc4ccccc4cc3O)sc2=O)c1	/	/	10µM*	/	/
CSc1cccc(NS(=O)(=O)c2ccccc2)c1	-1%	-12%	-2%	25µM*	27
Cc1cc(C(=O)COC(=O)CC2Sc3ccccc3NC2=O)c(C)n1-c1ccc(Br)cc1 (centres undefined)	-4%	15%	12µM*	-13%	?
COc1ccccc1CNc1ncncc1-c1ccccc1Cl	/	?	4%	/	/
O=C(CCCCCN1C(=O)c2ccccc2C1=O)NCCc1nc2ccccc2[nH]1	-2%	-3%	11µM*	-6%	47
N/C(=N\OC(=O)/C=C/c1ccccc1Cl)c1ccncc1	1%	/	10µM*	/	/
O=C(CSc1nnc2ccc3ccccc3n12)Nc1ccccc1Cl	/	17%[46 µM]	/	/	/
COc1ccc(CCNC(=O)CCS(=O)(=O)c2cc3c(cc2Cl)NC(=O)CO3)cc1OC	/	-5%[46 µM]	/	/	/
COC(=O)C1(C(=O)OC)Cc2conc2[C@H]1c1ccccc1	1%	/	2%	1%	/
O=C(Nc1ccc2c(c1)OCO2)C(c1ccccc1)N1CCN(C(=O)c2ccco2)CC1 (centres undefined)	14%	13%	3µM*	-19%	14
CCOc1cc(S(=O)(=O)Nc2ccc(Cl)cn2)ccc1F	-1%	-7%	2%	-8%	-27
CCN1C(=O)C(Cc2nc3ccccc3c(=O)n2C)c2ccccc21 (centres undefined)	-2%	8%	?	-4%	5
O=C(CN1CCN(c2ccccn2)CC1)Nc1ccc(Oc2ccccc2)cc1	-7%	-9%	25µM*	6%	-27
O=C1C2CC=CCC2C(=O)N1c1ccc(N2CCN(c3ccccn3)CC2)c([N+](=O)[O-])c1 (centres undefined)	1%	/	18µM*	/	/
CSCCC(NC(=O)c1cc([N+](=O)[O-])ccc1Cl)C(=O)O (centres undefined)	2%	-14%	3%	-10%	-82*
C/C(=N\NC(=O)c1ccc(CN2CCOCC2)cc1)c1ccc([N+](=O)[O-])cc1	-6%	?	?	-20%	?
O=C(c1cccc(F)c1)N1CCC[C@@]2(CCN(c3ccccn3)C2)C1	-1%	/	?	-10%	/
CC1Cc2ccccc2N1C(=O)CCNS(=O)(=O)c1ccc2c(c1)CCC(=O)N2 (centres undefined)	3%	1%	16µM*	-1%	9
COc1ccc(CNC(=O)c2cnn(-c3ccc(C)cc3)c2-n2cccc2)cc1OC	/	17%[46 µM]	/	/	/
Fc1ccc(Nc2ccnc(-c3ccoc3)n2)cc1	/	?	32µM*	/	/
COc1ccc(NCC(=O)n2c(C)c(C)c3ccccc32)cc1OC	/	/	7.1µM*	/	/
CCOC(=O)c1c(N)sc(C(=O)Nc2ccc3c(c2)OCO3)c1C	4.5µM*	6%	?	?	?
